# High-throughput results (PubChem)
# Only a selection was taken, and hits are over-represented in it overall.
# TDP-43 tox inh: rescues yeast from TDP-43 toxicity | Potency, µM (doses to about 46.1 µM), actives largely listed as activators | yeast TDP-43 toxicity rescue, BacTiter-Glo growth, 24 h | AID 1347073 | hit rate 0.45% among 45,000; active means well fitted activation curve with a large enough effect; further: 0% is about no effect; nearly all actives have a fitted effect of over 55% in size
#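 TDP-43-expressing yeast, pregrown in raffinose, seeded at OD600 0.02 in galactose medium with compound for 24 hr at 30 deg C. Growth read by BacTiter-Glo luminescence, so rescue of toxicity appears as activation.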
# * = called active by the depositor; i = inactive. Potency means the concentration at half of the fitted maximal effect.
SMILES,TDP-43 tox inh
Fc1ccc(-c2csc3ncnc(Cl)c23)cc1,14.1µM*
CC(C)NCC(O)(c1ccc(Cl)cc1)c1ccc(Cl)cc1,i
Oc1ccc(N2CCN(c3ccnc4cc(Cl)ccc34)CC2)cc1,i
CC(C)c1ccc(OCC(=O)Nc2ccncc2)cc1,i
Cc1ccccc1N(CC(=O)NC1CCCCC1)C(=O)CCCC(=O)Nc1ccccn1,i
CCCN1C(=O)S/C(=C/c2ccc(N3CCOCC3)o2)C1=O,i
N#C/C(=C\c1ccc(N2CCOCC2)o1)C(=O)Nc1ccc(O)cc1,i
COc1ccc(OC)c(NC(=O)C(=S)NC2CCCCC2)c1,i
c1ccc(-c2nc(-c3ccco3)n3ccccc23)cc1,12.6µM*
S=C(NCc1ccccc1)NCc1ccc(CNC(=S)NCc2ccccc2)cc1,i
O=C(NCC1CCN(C(=O)c2c(F)c(F)c(F)c(F)c2F)CC1)c1c(F)c(F)c(F)c(F)c1F,17.8µM*
COc1ccccc1N/N=C1\COC(C)(C)CC1=O,i
C[C@H](NC(=O)CCCn1nnc2ccccc2c1=O)C(=O)O,i
O=C(NCCc1ccccc1)c1ccc(-c2cccnc2)c2ccoc12,i
N#Cc1sc2nc(C3CC3)cc(-c3ccc(Cl)cc3)c2c1N,i
Cc1nc2ccccc2c(=O)n1NC(=O)/C=C/c1ccccc1Cl,i
N#Cc1nc(-c2ccc(OCc3ccccc3)cc2)oc1NCc1ccco1,i
COc1ccc(-n2c(-c3ccc(Cl)cc3Cl)n[nH]c2=S)c(OC)c1,i
N#C/C(=C\c1cccc(Br)c1)C(=O)N1CCCCC1,12.6µM*
CC1CN(c2oc(-c3ccco3)nc2C#N)CC(C)O1 (stereo not drawn),i
CCc1ccc2c(c1)NC(=O)C2(C)Cc1ccc(Cl)cc1 (stereo not drawn),i
COc1ccc(CNC(=O)c2cc3sccc3n2C)cc1,12.6µM*
CC1CN(C(=O)C(Sc2ccccc2)c2ccccc2)CC(C)O1 (stereo not drawn),i
O=C1NC(c2ccc(Br)cc2)=N/C1=C/c1ccco1,i
O=C(c1ccccc1)N1CCN(S(=O)(=O)N2CCCCCC2)CC1,i
SMILES,TDP-43 tox inh
Cc1ccc2c(c1)C(O)(CC(=O)/C=C/C=C/c1ccccc1)C(=O)N2 (stereo not drawn),i
CC(C)C(C(=O)NC1CCCC1)N(Cc1ccco1)C(=O)CNS(=O)(=O)c1ccccc1 (stereo not drawn),i
COc1ccc(N2CCN(C(=S)NC(=O)c3cccs3)CC2)c([N+](=O)[O-])c1,28.2µM*
O=C(O)C1CC=CCC1C(=O)NCCCCc1ccccc1 (stereo not drawn),i
CC(C)(CCC(=S)N1CCOCC1)C1CCCCC1,i
CCC(C)/C(C)=N/NC(=O)c1ccccc1OCCOc1ccccc1 (stereo not drawn),i
NS(=O)(=O)c1cccc(NC(=O)CN2CCN(Cc3ccc4c(c3)OCO4)CC2)c1,i
CC(NS(=O)(=O)c1ccc2c(c1)OCCO2)c1ccccc1 (stereo not drawn),i
CCCCN(C(=O)CNC(=O)c1cccs1)C(C(=O)NC1CCCC1)c1ccncc1 (stereo not drawn),i
Cc1cc(C(=O)N/N=C(\CCC(=O)O)c2cccs2)c2ccccc2n1,i
COc1ccc(C2c3cc(OC)c(OC)cc3CCN2S(C)(=O)=O)cc1OC (stereo not drawn),i
O=C(/C(=C\c1ccccc1)c1nc2ccccc2[nH]1)c1ccc(Cl)cc1,i
CC(=O)c1c(C)[nH]c(C(=O)Nc2nc(-c3ccccc3)c(C)s2)c1C,i
CCN(Cc1ccccc1)C(=O)COC(=O)c1n[nH]c2ccccc12,i
O=C(COc1ccc2ccccc2c1)NNC(=O)C(=O)Nc1ccccc1,i
COc1cccc(C(O)c2nc(-c3ccncc3)cs2)c1 (stereo not drawn),i
CN(Cc1ccccc1)c1oc(-c2ccco2)nc1C#N,14.1µM*
COc1ccccc1-c1cc2nc(NCCc3ccncc3)ccn2n1,i
O=C(CSCc1ccc(Cl)cc1)Nc1ccccc1O,i
Cc1cccc(C)c1OCCOC(=O)c1n[nH]c2ccccc12,14.1µM*
Cc1ccc(OCC(=O)NNC(=O)CSc2ncc(C#N)c(N)n2)cc1,i
Cc1cc(Cl)ccc1OC(C)C(=O)Nc1ccc([N+](=O)[O-])cn1 (stereo not drawn),22.4µM*
COc1cccc(CC(=O)N2CCN(c3ccccc3[N+](=O)[O-])CC2)c1,i
CC1CN(C(=O)N2c3ccccc3Sc3ccccc32)CC(C)O1 (stereo not drawn),12.6µM*
COc1ccc(-c2nc(CNS(=O)(=O)c3ccc(F)cc3)cs2)cc1,i
SMILES,TDP-43 tox inh
CC1(C)CC(NC(=O)Cc2ccccc2[N+](=O)[O-])CC(C)(C)N1,i
CN1CCN(c2ccc(NC(=O)c3ccc([N+](=O)[O-])o3)cc2Cl)CC1,i
COC(=O)c1ccccc1NC(=O)c1ccc(NS(C)(=O)=O)cc1,i
Cc1sc(NC(=O)c2ccco2)nc1-c1ccccc1,12.6µM*
Cc1cc(C=O)c(C)n1-c1cc(C(F)(F)F)ccc1N1CCOCC1,i
COC(=O)c1cc(C(=O)Nc2ccc(Cl)cn2)cc([N+](=O)[O-])c1,i
